{"source": "PubChem BioAssay (Tox21)", "note": "Unmarked numbers belong to inactive results. The source made the active and inactive calls. The call rests on the fitted dose curve; in most records, active means well fitted activation curve with a large enough effect in the repeat runs; inconclusive means weak or mixed curves; inactive means flat fitted curve, though single readings scatter. On the % scale 0 is the no-effect control and ±100 the full control effect; potency means the concentration at half of the fitted maximal effect."}
{"assay": "A CellTox Green Cytotoxicity Assay to monitor cytotoxicity in HepG2 cells - 0 hour (AID 1224882); further: nearly all actives have a fitted effect of over 35% in size", "settings": "CellTox Green fluorescence; series mostly up to 76.8 µM; cytotoxicity: at the top concentration", "description": "National Center for Advancing Translational Sciences [NCATS]\nNIH Chemical Genomics Center [NCGC]\nU.S. Environmental Protection Agency [EPA]\nNational Institutes of Environmental Health Sciences [NIEHS]\nNational Toxicology Program [NTP]\nCell-based models are critical for drug discovery. Determining the natural cytotoxic effects resulting from test compounds is an essential research activity. A CellTox Green Cytotoxicity Assay to monitor cytotoxicity in real time of continues cell culture during 40 hours of the compound treatment was used to screen Tox21 10K library compounds in HepG2 cells. CellTox Green Cytotoxicity Assay is a nonlytic, homogeneous, biofluorescent method to measure cytotoxicity in cell culture after experimental manipulation. The assay system uses a proprietary asymmetric cyanine dye that is excluded from viable cells but preferentially stains the dead cell's DNA. […] Viable cells produce no appreciable increases in fluorescence. Therefore, the fluorescence signal produced by the binding interaction with dead cell DNA is proportional to cytotoxicity.\nThe mixture of HepG2 cell suspension and reagents were dispensed at 600cells/6 ul/well in 1536-well tissue culture treated black solid bottom plates using a Multidrop dispenser. After the assay plates were incubated at a 37 C/5% CO2 incubator for 5 hours, 23 nL of compounds dissolved in DMSO, positive and negative controls was transferred to the assay plate by a pintool work station. The plates were incubated at 37 C for 40 hours. The fluorescence intensity were measured at 0h, 8h, 16h, 24h, 32h and 40h time points using ViewLux plate reader during compound treatment."}
{"smiles": "c1ccc2c(c1)[nH]c1cnccc12", "cytotoxicity": "3.1%"}
{"smiles": "CCSC(C)CC1CC(=O)C(/C(CC)=N/OC/C=C/Cl)=C(O)C1", "note": "(stereo not given)", "cytotoxicity": "1.42% [at 35.3 µM]"}
{"smiles": "CC(C)[C@H](C(=O)O[C@H](C#N)c1cccc(Oc2ccccc2)c1)c1ccc(Cl)cc1", "cytotoxicity": "3.76%"}
{"smiles": "COP(=O)(CCC(=O)NCO)OC", "cytotoxicity": "-0.17%"}
{"smiles": "N#CCCSCCC#N", "cytotoxicity": "0.229%"}
{"smiles": "CC(=O)C(Cl)(Cl)Cl", "cytotoxicity": "-3.23%"}
{"smiles": "ClC1=C(Cl)C2(Cl)C3C(Cl)C=CC3C1(Cl)C2(Cl)Cl", "note": "(stereo not given)", "Potency": "inactive"}
{"smiles": "CC(C)(C)C(O)/C(=C\\c1ccc(Cl)cc1Cl)n1cncn1", "note": "(stereo not given)", "cytotoxicity": "-1.54%"}
{"smiles": "N#CC(Cl)Cl", "Potency": "1.51 µM (active)"}
{"smiles": "Oc1cccc(-c2ccccc2)c1", "cytotoxicity": "-3.46%"}
{"smiles": "Cc1cc(SCc2sc(-c3ccc(C(F)(F)F)c(F)c3)nc2C)ccc1OCC(=O)O", "cytotoxicity": "0.778%"}
{"smiles": "Nc1ccc(Cl)cc1C(=O)c1ccccc1", "cytotoxicity": "0.209%"}
{"smiles": "CCS(=O)(=O)c1cccnc1S(=O)(=O)NC(=O)Nc1nc(OC)cc(OC)n1", "cytotoxicity": "6.01%"}
{"smiles": "Nc1ccc(Sc2ccc(N)cc2)cc1", "cytotoxicity": "-1.74%"}
{"smiles": "CC(=O)[O-].[Tl+]", "cytotoxicity": "1.82%"}
{"smiles": "Fc1cccc(Cl)c1CCl", "cytotoxicity": "-7.01%"}
{"smiles": "[Cl][Sn]([c]1ccccc1)([c]1ccccc1)[c]1ccccc1", "cytotoxicity": "7.07% [at 15.8 µM]"}
{"smiles": "CCN(CC)c1c([N+](=O)[O-])cc(C(F)(F)F)c(N)c1[N+](=O)[O-]", "cytotoxicity": "3.49%"}
{"smiles": "CCCN(CCC)CCc1c[nH]c2ccccc12", "cytotoxicity": "-6.24%"}
{"smiles": "CC1(c2ccc(Oc3ccccc3)cc2)OC(=O)N(Nc2ccccc2)C1=O", "note": "(stereo not given)", "cytotoxicity": "3.53%"}
{"smiles": "Cc1cc(C(C)(C)c2cc(C)c(O)c(C)c2)cc(C)c1O", "cytotoxicity": "4.82%"}
{"smiles": "CC(C)(COCC1CO1)COCC1CO1", "note": "(stereo not given)", "cytotoxicity": "-5.39%"}
{"smiles": "CC(C)C(=O)Cl", "cytotoxicity": "-1.99%"}
{"smiles": "COC(=O)N(C(=O)N1CO[C@@]2(C(=O)OC)Cc3cc(Cl)ccc3C2=N1)c1ccc(OC(F)(F)F)cc1", "cytotoxicity": "4.82%"}
{"smiles": "CCOC(=O)OC1=C(c2cc(C)ccc2C)C(=O)NC12CCC(OC)CC2", "note": "(stereo not given)", "cytotoxicity": "-4.31%"}
{"smiles": "C[C@H]1O[C@@H](O[C@H]2[C@@H](O)C[C@H](O[C@H]3[C@@H](O)C[C@H](O[C@H]4CC[C@@]5(C)[C@H](CC[C@@H]6[C@@H]5CC[C@]5(C)[C@@H](C7=CC(=O)OC7)CC[C@]65O)C4)O[C@@H]3C)O[C@@H]2C)C[C@H](O)[C@@H]1O", "Potency": "inactive"}
{"smiles": "CCCCCCCCCBr", "cytotoxicity": "2.99%"}
{"smiles": "CCC(C)c1cc([N+](=O)[O-])cc([N+](=O)[O-])c1OC(=O)C=C(C)C", "note": "(stereo not given)", "cytotoxicity": "-2.32%"}
{"smiles": "CCN(CC)C(=S)[S-].CCN(CC)C(=S)[S-].[Zn+2]", "cytotoxicity": "0.0307%"}
{"smiles": "CN(C)[C@@H]1C(=O)C(C(N)=O)=C(O)[C@@]2(O)C(=O)C3=C(O)c4c(O)ccc(Cl)c4[C@@](C)(O)[C@H]3C[C@@H]12", "cytotoxicity": "-4.74%"}
{"smiles": "COP(=O)(OC)SCn1c(=O)oc2cc(Cl)cnc21", "cytotoxicity": "-6.13%"}
{"smiles": "CCCCCCCCCCCCCCCC[n+]1ccccc1", "Potency": "inactive"}
{"smiles": "CC(C)OC(=O)C(O)(c1ccc(Cl)cc1)c1ccc(Cl)cc1", "cytotoxicity": "2.19%"}
{"smiles": "CCOP(=S)(OCC)SCS(=O)(=O)CC", "cytotoxicity": "0.0062%"}
{"smiles": "CC(C)CC(C)N", "note": "(stereo not given)", "cytotoxicity": "0.529%"}
{"smiles": "CS(=O)(=O)c1ccc(C(=O)C2C(=O)CCCC2=O)c([N+](=O)[O-])c1", "Potency": "39.6 µM (active)"}
{"smiles": "COCC(=O)N(c1c(C)cccc1C)[C@H](C)C(=O)OC", "cytotoxicity": "-1.01%"}
{"smiles": "C=CC(=O)N(C)C", "cytotoxicity": "-7.98%"}
{"smiles": "CCCCCCCCCCCCCCCCCCn1cc[n+](C)c1", "cytotoxicity": "7.6%"}
{"smiles": "Nc1ccc(Cc2ccc(N)c(Cl)c2)cc1Cl", "cytotoxicity": "-16%"}
